Source: PubChem BioAssay AID463173 (ICCB-Longwood Screening Facility, Harvard Medical School, 2010)
Where “and” joins values, the source holds several entries; their conditions need not be identical. Equal entries are not always repeated. The whole screen tested about 52,000 compounds, of which about 1,700 (3.3%) were called active. Rule as the data show it: active = survival mostly below about 52% (no sharp cut-off); inactive = mostly above about 56%. Only a selection was taken, and actives are over-represented in it overall. Some compounds were tested as several samples or in several runs, with calls that do not always agree.

What follows are molecules tested on Wild type (assay: S. aureus survival, RN4220 and DeltatarO strains – OD600, teichoic acid synthesis inhibitors, primary screen (AID 463173)). Settings: S. aureus RN4220 wild type/DeltatarO growth, OD600, 18 h, stronger effect = lower value, screened at 18.75 µg/mL (by protocol).

Row | SMILES | survival
1 | CCc1ccc(-n2nnc(-c3nsc(NC(=O)c4ccccc4Cl)n3)c2C)cc1 | 12% (active)
2 | Cc1ccc(NC(=O)c2nc(S(=O)(=O)Cc3cccc(C)c3)ncc2Cl)cc1 | -1% (active)
3 | Cc1ccc(NC(=O)NCCOCCn2c(=O)oc3ccccc32)c(C)c1 | 88% (inactive)
4 | N#C/C(=C\c1cn(CC(=O)N2CCCC2)c2ccccc12)C(=O)NC1CC1 | 103% (inactive)
5 | COc1ccccc1C(=O)NC1(C(F)(F)F)C(=O)NC(C)=C1C#N (stereo unspecified) | 90% (inactive)
6 | COc1ccc(-c2noc(CN(C(=O)c3cc(OC)c(OC)cc3OC)C(C)C)n2)cc1 | 86% (inactive)
7 | COc1ccc(N2CCN(CCCNC(=O)Cn3c(-c4cccs4)cc4ccccc43)CC2)cc1 | 86% (inactive)
8 | COc1ccccc1N1CCN(S(=O)(=O)c2ccc(-c3ccno3)cc2OC)CC1 | 82% (inactive)
9 | COc1ccc(-c2cc(C(F)(F)F)c(C#N)c(SCC(=O)Nc3cccc(C)c3)n2)cc1 | 74% (inactive)
10 | CCn1cc2nc(SCc3cccc(C(F)(F)F)c3)n(Cc3ccc(OC)cc3)c(=O)c2n1 | 71% (inactive)
11 | CCCCc1c(C)nc2c(-c3ccc(Cl)cc3)c(C)[nH]n2c1=O | -13% (active)
12 | COc1ccc(S(=O)(=O)c2c(Nc3ccc(C)cc3)sc(C(=O)c3ccc4c(c3)OCO4)c2N)cc1 | 143% (inactive)
13 | CCc1ccccc1NS(=O)(=O)c1ccc2c(c1)CCN2C(=O)C1CC1 | 72% (inactive)
14 | Cc1cccc(N2C(=O)C(CC(=O)Nc3cccc(F)c3)N(CCc3ccncc3)C2=O)c1 (stereo unspecified) | 84% (inactive)
15 | CCCCNC(=O)c1[nH]c2ccccc2c1Sc1ccc(C)cc1 | 83% (inactive)
16 | COCCNC(=O)CCCN1C(=O)CCn2nc(-c3cccn3C)cc21 | 68% (inactive)
17 | COC(=O)c1ccc(NC(=O)C(=O)NCC(c2cccnc2)N2CCc3ccccc32)cc1 (stereo unspecified) | 47% (inactive)
18 | Cc1c(-c2ccccc2)c(=O)oc2ccc(OC(=O)N3CCOCC3)cc12 | 78% (inactive)
19 | CCc1ccc(NC(=O)CC2C(=O)N(c3cccc(OC)c3)C(=O)N2C2CCCC2)cc1 (stereo unspecified) | 120% (inactive)
20 | COc1ccc(CCNS(=O)(=O)c2cc(-c3onc(C)c3C)ccc2OC)cc1OC | -3% (active)
21 | CCC(C)NS(=O)(=O)c1ccc(N2CCCCS2(=O)=O)cc1 (stereo unspecified) | 135% (inactive)
22 | Cc1ccc(C(C)C)c(OCC(=O)Nc2cccc(NC(=O)c3ccco3)c2)c1 | 12% (active)
23 | COc1ccc2c(c1)c1c(c(=O)n(-c3ccc(C)cc3)c(=O)n1CC(=O)Nc1cc(C)ccc1C)n2C | 115% (inactive)

Row | SMILES | survival
24 | CCOC(=O)c1cnc2ccc(C)cc2c1Nc1ccc(OCc2ccccc2Cl)cc1 | 4% (active)
25 | CCn1c(Cc2ccccc2)nnc1SCC(=O)N(C)C1CCCCC1 | 108% (inactive)
26 | CCc1cccc(NC(=O)Cn2nc(-c3ccc(OC)cc3)ccc2=O)c1 | 59% (inactive)
27 | N#C/C(=C\c1ccc(-c2ccccc2C(=O)O)o1)c1nc2ccccc2[nH]1 | 84% (inactive)
28 | O=C(c1cnc(N2CCCCC2)c2ccccc12)N1CCN(c2cccc(Cl)c2)CC1 | 68% (inactive)
29 | O=C(CN1C(=O)CCn2nc(-c3ccccc3)cc21)NCc1ccc(Cl)cc1 | -3% (active)
30 | CS(=O)(=O)c1ccccc1-c1nnc(NC(=O)c2ccc3c(c2)OCCO3)o1 | -6% (active)
31 | CCOc1ccc(CCNC(=O)c2cc3c(s2)-c2ccccc2OC3)cc1OCC | 90% (inactive)
32 | CC(C)(C)c1ccc(Cn2c(=N)n(CC(O)c3ccco3)c3ccccc32)cc1 (stereo unspecified) | 53% (active)
33 | Cc1cc(C)n(C(=O)CNc2ccccc2Cl)n1 | 103% (inactive)
34 | CCc1ccc(NC(=O)CN2CCN(C3CCCCC3)C(=O)C2=O)cc1 | 77% (inactive)
35 | COc1ccc(-c2nnc(SCC#N)o2)cc1 | 106% (inactive)
36 | CCOC(=O)C(C)Sc1nc(-c2ccccc2)ccc1C#N (stereo unspecified) | 107% (inactive) and 0% (active)
37 | CCN(Cc1ccccc1)C(=O)c1cc2c(s1)-c1c(C)cccc1OC2 | 71% (inactive)
38 | COc1cc(C2c3c(-c4ccccc4O)n[nH]c3C(=O)N2Cc2ccco2)ccc1OCC(C)C (stereo unspecified) | 43% (inactive)
39 | COc1ccc(OCC(=O)N2CCN(C(=O)c3cccc(OC)c3)CC2)cc1 | 88% (inactive)
40 | Cc1ccc(N2CCN(S(=O)(=O)c3ccc4[nH]c5c(c4c3)CCCCC5)CC2)c(C)c1 | 135% (inactive)
41 | Cc1ccc2nc(-c3c[nH]c4ccccc34)c(Nc3ccc(F)cc3)n2c1 | 72% (inactive)
42 | O=C(c1cc2ccc3cccnc3c2[nH]1)N1CCN(c2ccccc2)CC1 | 59% (inactive)
43 | Cc1cc(N2CCCC(O)C2)n2nc(C)c(-c3ccc(F)cc3)c2n1 (stereo unspecified) | 120% (inactive)
44 | COc1ccc(C(=O)c2cnc3ccc(C)cc3c2S(=O)(=O)c2ccccc2)cc1 | 79% (inactive)
45 | CCCCn1c(C)nc2ccccc21 | 99% (inactive)
46 | CCOc1ccccc1CNC(=O)c1cc2oc3ccccc3c2n1CC | 2% (active)

Row | SMILES | survival
47 | COc1ccc(NC(=O)CN2C(=O)c3cccnc3Sc3ccccc32)cc1OC | 81% (inactive)
48 | CCOc1cc(C(=O)Nc2cccc3cccnc23)cc(OCC)c1OCC | 23% (inactive)
49 | COc1ccc(NC(=O)c2oc3ccccc3c2NC(=O)Cc2coc3ccc(C)cc23)cc1 | 85% (inactive)
50 | Cc1ccc(-n2c(SCC(=O)N3CCC(C)CC3)nc3c([nH]c4ccccc43)c2=O)cc1 | -6% (active)
51 | Cc1ccc2c(c1)-c1cc(C)nn1C(c1cc(Br)ccc1O)N2 (stereo unspecified) | 131% (inactive)
52 | COc1cc2c(-c3ccccc3O)nc3c(c(C)nn3-c3ccccc3)c2cc1OC | 63% (inactive)
53 | CCOc1cc(CNc2ccc(C(=O)O)cc2)ccc1OCc1ccccc1 | 57% (inactive)
54 | CCCn1cc(S(=O)(=O)c2ccc(OC)cc2)c(=O)c2cc(F)c(N3CCCC(C)C3)cc21 (stereo unspecified) | 71% (inactive)
55 | O=C1CC(c2nc3ccccc3n2CCCCOc2ccccc2)CN1c1ccccc1Cl (stereo unspecified) | 61% (inactive)
56 | Cc1cccc(OCC(=O)Nc2ccc(C(=O)OCc3cc(=O)n4nc(C5CC5)sc4n3)cc2)c1 | -4% (active)
57 | Cc1cc(-c2ccccc2)n2nc(-c3ccccc3)cc2n1 | -2% (active)
58 | CCOc1ccc(-c2nnc(SCC(=O)NCCc3ccccc3)nc2-c2ccc(OCC)cc2)cc1 | 73% (inactive)
59 | Cc1cccc(OCCCn2c(CCNC(=O)C3CCCCC3)nc3ccccc32)c1 | 34% (inactive)
60 | Cc1cc(C)cc(NC(=O)C(C)N2Cc3ccccc3C2=O)c1 (stereo unspecified) | 63% (inactive)
61 | CCOC(=O)c1cc(-c2ccccc2)n(-c2cccc(C(=O)Nc3ccc(OCC)cc3)c2)c1C | 10% (active)
62 | Cc1ccc(C)c(NC(=O)CCOc2ccccc2)c1 | 94% (inactive)
63 | COc1cccc(-c2nc(CS(=O)(=O)CC(=O)NCCc3ccc(Cl)cc3)c(C)o2)c1 | 78% (inactive)
64 | CN(C)C(=O)c1ccc(S(=O)(=O)NCc2ccc(Cl)cc2)s1 | 123% (inactive)
65 | CCc1ccc(OCc2nc(-c3ccc(OC)c(OC)c3)no2)c(Br)c1 | 38% (inactive)
66 | Cc1ccc(NC2=NCC(=O)N2C2CCCC2)cc1C | 104% (inactive)
67 | Cc1cccc(N2CCN(c3ncnc4c3nc3n4CCCCC3)CC2C)c1 (stereo unspecified) | 75% (inactive)
68 | COc1cc2c(cc1OC)n(CC(=O)c1cccc(Cl)c1)c(=O)n1nc(CCn3nc(C)cc3C)nc21 | 74% (inactive)
69 | Cc1ccc(-c2noc(CN(C(=O)c3ccc(C(C)(C)C)cc3)C(C)C)n2)cc1 | -1% (active)

Row | SMILES | survival
70 | COc1cc(OC)c(NC(=O)c2cnn(-c3ccccc3)c2-n2cccc2)cc1Cl | 80% (inactive)
71 | O=C(c1ccc2c(Cl)c3c(nc2c1)CCCC3)N1CCN(c2ccccc2)CC1 | 0% (active)
72 | CCn1c(C(=O)NCc2cc(Br)ccc2OC)cc2oc3ccccc3c21 | 78% (inactive)
73 | Cc1ccc(C)c(NC(=O)N2CCN(C(=O)c3nsc4ccccc34)CC2)c1 | 69% (inactive)
74 | COC(=O)c1c(NC(=O)c2ccc(OC)cc2OC)sc2c1CCCCC2 | 56% (inactive)
75 | CCOC(=O)c1ccccc1NC(=O)c1ccncc1 | 94% (inactive)
76 | COc1ccc(CNc2nc3c(-c4cccc(F)c4)nnn3c3ccccc23)cc1 | 86% (inactive)
77 | CCOc1ccc(Cn2c(=O)oc3ccccc32)cc1 | 114% (inactive)
78 | CCOc1ccc(NC(=O)c2c(Nc3ccccc3C)sc(C(=O)c3ccccc3)c2N)cc1 | 83% (inactive)
79 | Cc1ccc(C(=O)NCCc2csc(-c3cccc(F)c3)n2)cc1C | 78% (inactive)
80 | O=C(Nc1cc2c(cc1C(=O)c1ccccc1)OCCO2)c1ccc(Br)cc1 | 86% (inactive)
81 | Cc1ccc(-n2c(SCC(=O)Nc3cccc(Cl)c3)nc3n[nH]c(C)c3c2=N)cc1 | 85% (inactive)
82 | Cc1cccc(Cn2c(-c3ccccc3)nc3ccccc32)c1 | 26% (active)
83 | CCOC(=O)c1c(Nc2ccc(OC)cc2)nnc(-c2ccccc2)c1-c1ccccc1 | 5% (active)
84 | Cc1cccc(N2CCN(C(=O)c3cccn4c(=O)c5cc(Cl)ccc5nc34)CC2C)c1 (stereo unspecified) | 65% (inactive)
85 | Cc1ccccc1Nc1c(-c2ccc(O)cc2)nc2c(C)cccn12 | 68% (inactive)
86 | CSc1cccc(-n2nnc(-c3nsc(NC(=O)c4cccs4)n3)c2C)c1 | 80% (inactive)
87 | Cc1cccc(N(C)S(=O)(=O)c2cc3c(cc2Cl)NC(=O)CO3)c1 | 75% (inactive)
88 | Cc1ccc(N(C(=O)c2cccc(C)c2)S(=O)(=O)c2ccc(Cl)cc2)cc1 | 65% (inactive)
89 | O=C(O)C1CCN(C(=O)c2ccc(-c3ccccc3)cc2)CC1 | 116% (inactive)
90 | CCOC(=O)c1c(NC(=O)CCCOc2ccc(C)cc2)sc2c1CCC(C)C2 (stereo unspecified) | 2% (active)
91 | Cc1ccc(C)c(N2CCN(C(=O)Cn3ncc4c(=O)oc5ccccc5c43)CC2)c1 | 71% (inactive)
